KAT2A inh – inhibitors of human GCN5L2 histone acetyltransferase; Q92830; GCN5L2 HAT assay, ThioGlo1 CoA-SH fluorescence; Potency, µM (titrated, usually from 58.9 µM), hits mostly inhibitors; actives 0.21% (n = 390,000)
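Preincubate 20nM GCN5L2 with compound 15 min, RT → add 50uM ThioGlo1 + 75uM H3(1-25) + 70uM acetyl-CoA → read fluorescence 0 and 20 min. Primary qHTS; fluorescent artifacts likely.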
TDP1 block – inhibitors of human tyrosyl-DNA phosphodiesterase TDP1; actives 0.28% (n = 350,000); Potency, µM (titrated, usually from 130 µM), hits mostly inhibitors; recombinant TDP1, AlphaScreen DNA substrate cleavage; further: nearly all actives have a fitted effect of over 40% in size
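Recombinant E. coli-expressed Tdp1 (1 nM) preincubated with compound 15 min at RT, then 5'-biotin/3'-phosphotyrosine-FITC DNA substrate (15 nM) added for 5 min. AlphaScreen beads (10 ug/ml) added, 10 min RT; tyrosine-FITC cleavage read as signal loss.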
VDR inhibitor – inhibitors of human vitamin D receptor | VDR-SRC2-3 peptide fluorescence polarization, 2 h | Potency, µM, usual class: inhibitors | actives 0.93% (n = 400,000) | AID 504847
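Inhibition of the VDR/SRC2-3 peptide interaction is quantified by fluorescence polarization. Compounds (23 nl, pintool) incubate with the reagents for 2 hours at ambient room temperature.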
TDP1 cell CPT – growth inhibition of DT40 Tdp1-/-;hTDP1 cells with camptothecin (screen for TDP1 inhibitors); chicken DT40 Tdp1-/-;hTDP1 cells + 20 nM CPT, ATP luminescence, 48 h; Potency, µM (top dose mostly 46.2 µM), actives largely listed as inhibitors; actives 12% (n = 420,000); AID 686979; further: nearly all actives have a fitted effect of over 55% in size
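Cell growth measured by CellTiter-Glo luminescence after a minimum 48 h, 37 C compound exposure with 20 nM CPT in Tdp1-knockout DT40 cells stably expressing hTDP1, seeded 400/well; qHTS titration format.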
TDP1 cell noCPT – qHTS for Inhibitors of human tyrosyl-DNA phosphodiesterase 1 (TDP1): qHTS in cells in absence of CPT | DT40 Tdp1-/- hTDP1 cells, no CPT, ATP luminescence, 48 h | Potency, µM (doses to about 46.2 µM), most hits filed as inhibitors | actives 15% (n = 420,000) | AID 686978, 2013; further: nearly all actives have a fitted effect of over 55% in size
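Growth of hTDP1-complemented DT40 Tdp1-knockout cells is measured by ATP luminescence after at least 48 hr compound exposure at 37 °C, with DMSO substituting for the 20 nM CPT used in the parallel screen.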
PLK1 PBD inh – inhibitors of human PLK1 polo-box domain binding; Plk1 PBD binding of FITC phosphopeptide, fluorescence polarization; Potency, µM, usual class: inhibitors; actives 2.8% (n = 360,000); further: series mostly up to about 57 µM; nearly all actives have a fitted effect of over 65% in size
A number is an active result; – = inactive; ? = inconclusive; · = no result given; [ ] = dose if it differs, or a comment. Compounds with a hit are over-represented: about 18% of the library has one in this group of screens. The call rests on the fitted dose curve; in most records, active means well fitted curve in the direction sought with a large enough effect; inconclusive means small, poorly fitted or top-dose-only effect, or another doubt; inactive means no such curve, though single readings can be large; an effect the other way counts as inactive or inconclusive.

SMILES | KAT2A inh | TDP1 block | VDR inhibitor | TDP1 cell CPT | TDP1 cell noCPT | PLK1 PBD inh
Cc1cc(Cl)ccc1C(O)c1ncc(-c2ccccc2C(F)(F)F)[nH]1 (stereo unspecified) | · | · | · | 26µM | 15µM | –
CN(Cc1ccccn1)C(=O)c1cc(COc2ccc(F)cc2Cl)on1 | · | · | · | ? | 23.1µM | –
NC(=S)Nc1cccc2cccnc12 | – | – | – | – | – | –
CCC(CC)C(=O)Nc1ccc2nc(SCc3ccccc3)sc2c1 | – | – | – | 16µM | 16µM | ·
COc1cc(-c2nc(C)cnc2C)cc2c1OCCN(C(=O)Cn1nc(-c3ccccc3)c3ccccc3c1=O)C2 | · | · | · | –[9.04 µM] | – | ·
Cc1ccc(C)c(N2CCN(CCCNC(=O)c3cnn(-c4ccccc4)c3C3CCN(C(=O)OC(C)(C)C)CC3)CC2)c1 | – | – | – | 6.5µM | 4.6µM | ·
COc1cccc(-c2cccc(-c3nc(C(=O)NCCCN4CCOCC4)cc4c3[C@H](CCO)N(S(=O)C(C)(C)C)C4)c2)c1 (stereo partly specified) | · | · | · | ? | 18.4µM | –
CCSc1ncc(Cl)c(C(=O)N(Cc2ccccc2)c2ccc(OC)cc2)n1 | – | – | – | ? | 5.8µM | ·
CC(C)(C)OC(=O)C[C@H]1C/C=C\C[C@@H](CC(=O)NCCO)C(=O)N[C@H](C(C)(C)C)COC1=O | – | – | – | – | – | –
COC(=O)c1cc2oc3ccccc3c2n1CC(=O)Nc1ccc(C)cc1Cl | – | – | – | – | – | ·
CN(C)S(=O)(=O)c1cccc(NC(=O)CNc2cccc(S(=O)(=O)N3CCCCC3)c2)c1 | · | · | · | ? | 21µM | –
Cc1ccc(NS(=O)(=O)c2ccc(C(=O)NCc3cccnc3)cc2)cc1 | – | – | – | ? | 14.6µM | –
C/C=C/COC(=O)C1=C(C)NC(=O)NC1c1ccc2c(c1)OCO2 (stereo unspecified) | – | · | – | – | – | –
COc1ccc(NC(=O)CSc2ccc3c(c2)OCCO3)cc1OC | – | – | – | 21µM | ? | –
COc1ccc(S(=O)(=O)N2CCCC2CNC(=O)C(=O)NCc2ccccn2)cc1 (stereo unspecified) | – | · | – | – | – | –
COc1ccccc1C(=O)Nc1sc(Nc2ccccc2)nc1C(N)=O | – | – | – | 11.6µM | 6.51µM | ·
O=C(Cn1c(=O)c2ccccc2n(CC(=O)Nc2ccc(F)cc2F)c1=O)NCCc1ccccc1 | – | – | – | – | – | ·
CCCS(=O)(=O)NC(=O)C1(C)CCN(C(=O)c2cc(F)cc(F)c2)C1 (stereo unspecified) | · | · | · | – | – | –
CCC12CN3CC(C)(CN(C1)C3c1ccccc1C)C2=O (stereo unspecified) | – | – | – | – | – | ·
C/C(=N\NC(=O)c1[nH]c2c([N+](=O)[O-])cc(C)cc2c1-c1ccccc1)c1cccnc1 | – | – | – | 26µM | 15µM | –
CCOC(=O)c1c(C)[nH]c(C)c1S(=O)(=O)NCC(=O)Nc1cc(C)ccc1OC | – | – | – | ? | – | ·
CCCCn1nnnc1C1(C)CCC(=O)N1Cc1ccc(C)cc1 (stereo unspecified) | · | · | · | – | – | –
COCc1cc(C)n(CC(=O)N2CCCC2)c(=O)c1C#N | – | – | – | – | – | ?
COc1ccc(N(CC(C)C)S(=O)(=O)c2nnc(NC(=O)c3cccs3)s2)cc1 | – | – | – | ? | 20.6µM | ·
CCOC(=O)C1CCCN(CC(=O)Nc2c(C(=O)OC)[nH]c3ccc(C)cc23)C1 (stereo unspecified) | – | – | – | ? | 23.1µM | –
O=[N+]([O-])c1cc(S(=O)(=O)N2CCCC2)ccc1NCCCN1CCOCC1 | – | – | – | – | – | –
Nc1nc(=S)c2snnc2[nH]1 | · | · | · | 11.2µM | 15.8µM | ·
CN(C(=O)Cn1cccc1C1=NC(c2ccccc2)CO1)c1ccccc1 (stereo unspecified) | – | – | – | ? | – | –
CC(C)(C)S(=O)N1Cc2cc(C(=O)N[C@@H]3CCN(Cc4ccccc4)C3)nc(-c3cccc(-c4cc5ccccc5o4)c3)c2[C@@H]1CCO (stereo partly specified) | · | · | · | ? | 23.1µM | –

Assay outcomes (PubChem BioAssay)
